Data taken from PubChem BioAssay (NCI).
About 79,000 compounds went through this panel and 15% of them were active in at least one assay; those are over-represented in the sample as a whole. Unmarked numbers belong to inactive results. Activity calls are given as the source filed them. Rule as the data show it: active = growth inhibition above about 70%; inactive = the rest.

assay: NCI Yeast Anticancer Drug Screen. Data for the mec2-1 strain (AID 157); details: S. cerevisiae mec2-1 strain, at 50.0 µM, active compounds read high
Outline: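 Strain: mec2-1 (DNA repair/cell cycle alteration). Compound exposure, then growth measured; inhibition expressed relative to vehicle.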

Row | Structure (SMILES) | growth inhibition
1 | CCN(CCO)CC(=O)c1cc(Cl)ccc1OC | 13.6%
2 | CCC1CCC(Cc2ccncc2)CC1 (centres undefined) | -7.4%
3 | O=C1c2ccccc2C(=O)c2c1cccc2S(=O)(=O)Nc1ccccc1 | 8.85%
4 | O=C(Nc1ccc(Cl)cc1)OCC#CCOC(=O)Nc1ccc(Cl)cc1 | -2.75%
5 | CCN(CC)CCOc1ccc(/C(C#N)=C/c2ccc(OCCN3CCCCC3)cc2)cc1 | 20.9%
6 | O=C(Nc1ccccc1)c1ccccc1Cl | -0.15%
7 | CCC1CCC(=O)NC1=O (centres undefined) | -1.15%
8 | CCN(CC)CCOC(=O)c1ccc(N)c2ccccc12 | 12.2%
9 | NC1CC(=O)c2c(Cl)sc(Cl)c21 (centres undefined) | 35.7%
10 | CCC1(CC)SCc2nc3ccccc3n21 | 18.2%
11 | O=c1[nH]cnc2nn(C3OC(CO)C(O)C3O)cc12 (centres undefined) | 12.9%
12 | CC1=NN(C(=O)Cc2ccccc2)C(=O)/C1=C\c1ccco1 | -37.4%
13 | CCCCCCCCCCCCCCCCCC(N)=O | -14.2%
14 | Cc1ccc(-c2nnc(-c3cccc4ccccc34)o2)cc1 | -31.9%
15 | CC12OC(=O)CC1C(c1ccccc1)(c1ccccc1)O2 (centres undefined) | -8%
16 | CCCCCCCCC(=O)c1c(OC)oc(/C=N/NC(N)=S)cc1=O | 77.1% (active)
17 | CC(=O)N/N=C1/NN(C(C)=O)C2(S1)C(=O)Nc1ccc(C)cc12 (centres undefined) | 38.8%
18 | CCOc1ccccc1NC(=O)CC1Sc2ccccc2NC1=O (centres undefined) | -14.7%
19 | CCOC(=O)CS | -6.5%
20 | O=c1c2c(ccc3ccccc32)oc2ccc3ccccc3c12 | 1.45%
21 | CC1(C)CCC(=O)OC1C[N+](=O)[O-] (centres undefined) | -10.8%
22 | CC(=O)OCN(C)C=O | 11.3%
23 | O=C(NC1C=Nc2ccc([N+](=O)[O-])cc2NC1=O)c1ccc(Cl)cc1 (centres undefined) | 7.8%
24 | CCNC(=O)N(C)Cc1ccc(Cl)cc1 | 8.7%

assay: NCI Yeast Anticancer Drug Screen. Data for the sgs1 mgt1 strain (AID 161);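 also: 0% = growth of cultures given vehicle only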; details: S. cerevisiae sgs1 mgt1 strain, at 50.0 µM, active compounds read high
Outline: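 Test agents were incubated with a DNA-repair-mutant yeast strain. Growth was then read and compared against vehicle-treated controls.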

Row | Structure (SMILES) | growth inhibition
25 | CCN(CC)CCN(CC)CC(=O)Nc1ccccc1Cl | -1.65%
26 | COc1[nH]c2ccccc2c1C=O | 22.3%
27 | CCOC(=O)C1=C(C(=O)c2ccc(C)cc2)C(c2ccc([N+](=O)[O-])cc2)C(C(=O)c2ccc(C)cc2)=C(C(=O)OCC)N1 | -8.9%
28 | CCOC(=O)CC1(CC(=O)OCC)OCCO1 | -2.05%
29 | CCOC(=O)CCC1(C)OCC(O)CO1 (centres undefined) (tested in a mixture with another compound) | -5.6%
30 | O=C(NCCc1[nH]nc2c1C(=O)C=C(Nc1ccccc1)C2=O)OCc1ccccc1 | -32.4%
31 | NNC(=O)c1ccc(OCc2nc3ccccc3[nH]2)cc1 | 1.2%
32 | C=Cc1c(C)c2cc3[nH]c(cc4nc(cc5nc(cc1[nH]2)C(C)=C5CCC(=O)OC)C(CCC(=O)OC)=C4C)c(C)c3C=C | 10.3%
33 | Cc1cc(N(CCC#N)S(=O)(=O)c2ccccc2)ccc1C=Nc1ccc(C(=O)O)cc1 | -6.15%
34 | CC(C)NC(=O)CCC(=O)O | -17.9%
35 | CC1=N/C(=C\c2ccc([N+](=O)[O-])cc2)C(=O)O1 | 2.45%
36 | COc1cc(C(C#N)NNC(=O)c2ccccc2O)ccc1O (centres undefined) | 44.7%
37 | NC(=O)CO | 17.6%
38 | CC1=CC(O)(Cc2ccccc2)CC(C)(C)C1 (centres undefined) | -17.9%
39 | CCCCCn1c(=O)c2c(=O)[nH][nH]c2c2ccccc21 | -9.55%
40 | CCCc1cc(=O)oc2c3c(c4c(c12)OC(C)(C)CC4)O[C@H](C)C(C)[C@@H]3O (some centres undefined) | 22.1%
41 | CCN(CCO)CC(=O)c1cc(Cl)ccc1OC | 16.2%
42 | CCC1CCC(Cc2ccncc2)CC1 (centres undefined) | -11.9%
43 | O=C1c2ccccc2C(=O)c2c1cccc2S(=O)(=O)Nc1ccccc1 | 11.2%
44 | O=C(Nc1ccc(Cl)cc1)OCC#CCOC(=O)Nc1ccc(Cl)cc1 | -6.3%

Row | Structure (SMILES) | growth inhibition
45 | CCN(CC)CCOc1ccc(/C(C#N)=C/c2ccc(OCCN3CCCCC3)cc2)cc1 | 57.3%
46 | O=C(Nc1ccccc1)c1ccccc1Cl | 0.35%
47 | CCC1CCC(=O)NC1=O (centres undefined) | 11.7%
48 | CCN(CC)CCOC(=O)c1ccc(N)c2ccccc12 | -14.3%
49 | NC1CC(=O)c2c(Cl)sc(Cl)c21 (centres undefined) | 60.5%
50 | CCC1(CC)SCc2nc3ccccc3n21 | 58.3%
51 | O=c1[nH]cnc2nn(C3OC(CO)C(O)C3O)cc12 (centres undefined) | -6.85%
52 | CC1=NN(C(=O)Cc2ccccc2)C(=O)/C1=C\c1ccco1 | -47.9%
53 | CCCCCCCCCCCCCCCCCC(N)=O | 3.35%
54 | Cc1ccc(-c2nnc(-c3cccc4ccccc34)o2)cc1 | 0.75%
55 | CC12OC(=O)CC1C(c1ccccc1)(c1ccccc1)O2 (centres undefined) | 4.1%
56 | CCCCCCCCC(=O)c1c(OC)oc(/C=N/NC(N)=S)cc1=O | 79% (active)
57 | CC(=O)N/N=C1/NN(C(C)=O)C2(S1)C(=O)Nc1ccc(C)cc12 (centres undefined) | 40.1%
58 | CCOc1ccccc1NC(=O)CC1Sc2ccccc2NC1=O (centres undefined) | 15.3%
59 | CCOC(=O)CS | -15.6%
60 | O=c1c2c(ccc3ccccc32)oc2ccc3ccccc3c12 | -5.45%
61 | CC1(C)CCC(=O)OC1C[N+](=O)[O-] (centres undefined) | 24.2%
62 | CC(=O)OCN(C)C=O | 18.7%
63 | O=C(NC1C=Nc2ccc([N+](=O)[O-])cc2NC1=O)c1ccc(Cl)cc1 (centres undefined) | 7.35%
64 | CCNC(=O)N(C)Cc1ccc(Cl)cc1 | -11.6%
